For the assay, the target named is Estrogen receptor beta (Homo sapiens) (UniProt Q92731). The assay is described as follows: ERbeta ligand binders by competition, primary screen, cell-based, Cos7 ERbeta-GFP, flow cytometry (AID 1210).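 Also: 0% = DMSO vehicle wells and 100% = complete loss of labeled estradiol signal.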 The conditions noted are these: fluorescent estrogen binding, stronger effect = higher value. For orientation: A flow cytometer gives signals particle by particle.
Where [1] appears, read: ligand binding inhibition, at 0.1 µM.

The source made the active and inactive calls.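 The calls were made as follows: active = blocks over 70% of labeled estradiol binding at 10 µM, or over a set limit at 100 nM; inactive = the rest.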

Estrogen receptor beta (Homo sapiens), sequence (Q92731 whole entry, looked up): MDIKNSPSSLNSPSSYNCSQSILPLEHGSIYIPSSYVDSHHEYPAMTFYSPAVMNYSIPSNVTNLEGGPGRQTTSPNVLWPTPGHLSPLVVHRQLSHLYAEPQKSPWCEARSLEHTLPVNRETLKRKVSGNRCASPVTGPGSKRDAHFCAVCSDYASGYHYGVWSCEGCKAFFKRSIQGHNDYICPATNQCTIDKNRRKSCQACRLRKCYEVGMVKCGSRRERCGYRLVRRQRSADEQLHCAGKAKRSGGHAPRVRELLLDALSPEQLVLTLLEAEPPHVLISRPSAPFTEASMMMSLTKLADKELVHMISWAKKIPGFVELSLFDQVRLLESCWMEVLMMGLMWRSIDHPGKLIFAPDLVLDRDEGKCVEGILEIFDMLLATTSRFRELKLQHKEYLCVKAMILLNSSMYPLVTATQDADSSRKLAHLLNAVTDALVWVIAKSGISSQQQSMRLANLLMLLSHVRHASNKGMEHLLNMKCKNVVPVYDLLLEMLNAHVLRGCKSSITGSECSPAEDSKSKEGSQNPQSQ

Consider `COc1ccc(/C=N/NC(=O)c2nc(-c3ccccc3)cc(-c3ccccc3)n2)cc1O`, for which the inhibition (usually how much of the control response was suppressed) is, setting by setting: (at 10 µM) 71% (active); under setting [1], 81%.
With `CCC1(CC)NC(=O)N(CC(=O)Nc2sc3c(c2C(N)=O)CCC3)C1=O`, the inhibition (at 10 µM) is 16% (inactive) and the inhibition under setting [1] turned out to be 5%.
For the compound `O=C1c2ccccc2NC(c2ccc(O)cc2)N1/N=C/c1ccc(O)cc1` (stereo not given), the inhibition reads like this: (at 10 µM) 71% (active); under setting [1], 1%.
For `O=C(Cc1cn2ccsc2n1)OCc1nc2ccccc2s1`, the inhibition (at 10 µM) is 58% (inactive) and the inhibition under setting [1] stood at 24%.
Take `CC(C)CC(=O)Nc1ccc(C(=O)COc2ccc(-c3nnco3)cc2)cc1`: the inhibition is, setting by setting: (at 10 µM) 44% (inactive); under setting [1], 49%.
With `COc1ccc(NC(=O)c2ccco2)cc1N`, the inhibition was 69% (inactive) (at 10 µM) and 17% under setting [1].
Consider `C=CCn1c(COc2ccccc2F)nnc1SCC(=O)NC(=O)NCc1ccco1`, for which the inhibition (at 10 µM) is 24% (inactive) and the inhibition under setting [1] was 2%.
For `Nc1cc2sc(-c3ccc(C(=O)O)cc3)nc2cc1Cl` the same measures were 22% (inactive) and 44%.
Take `CC(Cc1ccc(O)c(O)c1)C(C)Cc1ccc(O)c(O)c1` (stereo not given): the inhibition is, setting by setting: (at 10 µM) 65% (inactive); under setting [1], 18%.
Regarding `CCCCN(CCCC)S(=O)(=O)c1ccc(NC(=O)Cc2cccs2)cc1`, the inhibition was 50% (inactive) (at 10 µM) and 19% under setting [1].
`CCOC(=O)c1c(C)[nH]c(C)c1C(=O)CSc1nnc(-c2cc(OC)c(OC)c(OC)c2)o1`: the inhibition (at 10 µM) is 69% (inactive) and the inhibition under setting [1] was found to be 7%.
With `COCc1cc(=O)n2c(-c3ccc(C)cc3)n[nH]c2n1`, the inhibition is 12% (inactive) (at 10 µM) and 39% under setting [1].
Consider `O=C(Nc1ccc(-c2nc3ccc(NC(=O)c4cccs4)cc3[nH]2)cc1)c1cccs1`, for which the inhibition was 58% (inactive) (at 10 µM) and 18% under setting [1].
On the same counts, the results for `CCOC(=O)c1c(/N=C/c2ccc(O)cc2O)sc2c1CCC2` are 33% (inactive) and 22%.
Take `CCn1c(SCC(=O)N2CCOCC2)nc2oc3c(Cl)cc(Cl)cc3c(=O)c2c1=O`: the inhibition reads like this: (at 10 µM) 56% (inactive); under setting [1], 1%.
For `O=C(NC1CCN(C(=O)N2c3ccccc3Sc3ccccc32)CC1)c1ccccc1Cl` the same measures were 18% (inactive) and 23%.
On the same counts, the results for `CCc1ccc2[nH]c(=O)c(C3C(C#N)=C(N)Oc4c3ccc3cccnc43)cc2c1` (stereo not given) are 23% (inactive) and 36%.
For `COc1cc(NC(=O)c2cccs2)c(C(=O)OCC(=O)NC(=O)NCc2ccccc2)cc1OC` the same measures were 8% (inactive) and 17%.
Consider `Cc1ccc(-n2c(SCC(=O)NNC(=S)Nc3ccccc3)nc3ccccc3c2=O)cc1`, for which the inhibition runs as follows: (at 10 µM) 34% (inactive); under setting [1], 4%.
Take `COc1ccccc1-c1nnc2sc(-c3cnccn3)nn12`: the inhibition runs as follows: (at 10 µM) 40% (inactive); under setting [1], 17%.
For `COC(=O)c1ccc(CC(=O)c2ccc(O)cc2O)o1`, the inhibition runs as follows: (at 10 µM) 44% (inactive); under setting [1], 20%.
As for `O=C1C(c2ccnc3ccccc23)=C(O)c2ccccc21`, the inhibition is 60% (inactive) (at 10 µM) and 18% under setting [1].
For `Cc1oc2cc(O)ccc2c(=O)c1Oc1ccccc1` the same measures were 22% (inactive) and 37%.
For `Cc1ccsc1/C=C(\C(=O)c1ccc(OC(C)C)cc1)c1nc2ccccc2o1`, the inhibition runs as follows: (at 10 µM) 34% (inactive); under setting [1], 60%.
For `O=C(O)c1cc(Cl)c2c(c1)[C@@H]1C=CC[C@@H]1[C@H](c1ccc(S(=O)(=O)N3CCOCC3)cc1)N2` the same measures were 45% (inactive) and 8%.
